Results reported in paper PMC5540273 (PLoS ONE, 2017).
“And” between values parts separate entries of the source, which are not always exact repeats. Equal entries are not always repeated. Where two headings read alike, the source gives them in different places.

Key:
DMPK = conditions: concentration: 1 μM, replicates: in singlicate, n = 1
DRAK1 = tested on: T1, DRAK1; conditions: concentration: 1 μM, replicates: in singlicate, n = 1
T1 construct: gene STK17A

DRAK2 = tested on: T2, DRAK2; conditions: n = 1
T2 construct: gene STK17B

DYRK1A = conditions: concentration: 1 μM, replicates: in singlicate, n = 1
DYRK1B = conditions: concentration: 1 μM, replicates: in singlicate, n = 1
DYRK2 = conditions: concentration: 1 μM, replicates: in singlicate, n = 1
EGFR = conditions: concentration: 1 μM, replicates: in singlicate, n = 1
EIF2AK1 = conditions: concentration: 1 μM, replicates: in singlicate, n = 1
EPHA1 = conditions: concentration: 1 μM, replicates: in singlicate, n = 1
EPHA2 = conditions: concentration: 1 μM, replicates: in singlicate; n = 1
[1] = concentration: 1 μM, replicates: in singlicate
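Further: KINOMEscan kinase panel screen.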

Row | Compound | %Inh (DMPK) [%] | %Inh (DRAK1) [%] | %Inh (DRAK2; [1]) [%] | %Inh (DYRK1A) [%] | %Inh (DYRK1B) [%] | %Inh (DYRK2) [%] | %Inh (EGFR) [%] | %Inh (EIF2AK1) [%] | %Inh (EPHA1) [%] | %Inh (EPHA2) [%] | %Inh (DMPK; 1 µM) | %Inh (DRAK1; 1 µM) | %Inh (DRAK2; concentration: 1 μM, replicates: in singlicate, 1 µM) | %Inh (DYRK1A; 1 µM) | %Inh (DYRK1B; 1 µM) | %Inh (DYRK2; 1 µM) | %Inh (EGFR; 1 µM) | %Inh (EIF2AK1; 1 µM) | %Inh (EPHA1; 1 µM) | %Inh (DRAK2; 1 µM) [%]
1 | COC(=O)Nc1nc2cc(Oc3ccc(NC(=O)Nc4cc(F)ccc4F)cc3)ccc2[nH]1.Cl [GW701424] | 0 | 2 | 0 | 5 | 6 | 0 | 35 | 0 | 11 | 63 |  |  |  |  |  |  |  |  |  | 
2 | COc1cc2c(cc1OC[C@@H](O)CO)ncc1c3ccc(C#N)cc3[nH]c21 | 0 | 98.7 | 99.7 | 99 | 83 | 86 | 0 | 0 | 4 | 0 |  |  |  |  |  |  |  |  |  | 
3 | Nc1nccc(-c2c(-c3ccc(F)cc3)ncn2C2CCN(CC(F)(F)F)CC2)n1 [SB-236560] | 11 | 0 | 1 | 5 | 28 | 0 | 29 | 20 | 0 | 0 |  |  |  |  |  |  |  |  |  | 
4 | O=C1Cc2cc(Nc3nc(NCc4cccc(S(=O)(=O)C(F)(F)F)c4)ncc3C(F)(F)F)ccc2N1 | 5 | 6 | 0 | 13 | 26 | 0 | 0 | 0 | 19 | 3 |  |  |  |  |  |  |  |  |  | 
5 | NCCNS(=O)(=O)c1ccc(-c2ccnc3[nH]ccc23)cc1 [GSK977617] |  |  |  |  |  |  |  |  |  | 0 | 98.6% and 96.7% | 98.5% and 96.6% | 77% and 60% | 89% and 84% | 85% and 61% | 86% and 72% | 22% and 15% | 11% and 0% | 54% and 38% | 
6 | COc1cc(Nc2nccc(N3CCC(NC(=O)c4cccc(NC(C)=O)c4)C3)n2)cc(OC)c1OC (centres unmarked) [GSK1379754] | 0 | 32 | 29 | 17 | 28 | 28 | 0 | 0 | 11 | 0 |  |  |  |  |  |  |  |  |  | 
7 | N#Cc1c(N2CCOCC2)sc(-c2ccn[nH]2)c1-c1ccc(Cl)cc1 | 4 | 0 | 0 | 0 | 47 | 0 | 0 | 0 | 1 | 0 |  |  |  |  |  |  |  |  |  | 
8 | CSc1ccc(-c2cc3ncnc(SCC(=O)O)c3s2)cc1 | 0 | 37 |  | 0 | 0 | 0 | 27 | 12 | 11 | 0 |  |  |  |  |  |  |  |  |  | 97.7
9 | O=C(c1ccc(-c2cc(-c3c[nH]nc3-c3ccccn3)ccn2)cc1)N1CCOCC1 [GW812171] | 5 | 0 | 0 | 0 | 0 | 33 | 4 | 0 | 0 | 0 |  |  |  |  |  |  |  |  |  | 
10 | Cc1nnc(-c2ccc(C)c(-c3ccc(C(=O)Nc4ccc(NS(C)(=O)=O)cc4)cc3)c2)o1 [GW702865] | 0 | 0 | 0 | 0 | 1 | 0 | 13 | 0 | 0 | 16 |  |  |  |  |  |  |  |  |  | 
11 | Cc1cccc(-c2nc(-c3ccc(S(C)(=O)=O)cc3)sc2-c2ccncc2)c1 | 0 | 0 | 0 | 0 | 7 | 0 | 0 | 1 | 0 | 10 |  |  |  |  |  |  |  |  |  | 
12 | CCCCCc1nc2c(N)ncnc2n1CCCCC [SKF-97255] | 0 | 0 | 11 | 0 | 0 | 27 | 0 | 0 | 0 | 0 |  |  |  |  |  |  |  |  |  | 
13 | Cn1ccc2ncnc(Oc3ccc(NC(=O)Nc4ccncc4)c(Cl)c3)c21 | 0 | 0 | 0 | 0 | 21 | 0 | 0 | 0 | 0 | 0 |  |  |  |  |  |  |  |  |  | 
14 | COc1ccc(CNC(=O)NC2CCN(c3ccnc(Nc4ccc(OC)cc4)n3)C2)cc1 (centres unmarked) [GSK1379727] | 0 | 0 | 0 | 20 | 0 | 0 | 18 | 0 | 0 | 14 |  |  |  |  |  |  |  |  |  | 
15 | COc1cc2ncn(-c3cc(OCc4sccc4Cl)c(C(N)=O)s3)c2cc1OC [GSK448459] | 0 | 0 | 0 | 13 | 0 | 26 | 32 | 0 | 0 | 0 |  |  |  |  |  |  |  |  |  | 
16 | O=c1cc(N2CCOCC2)nc2n(Cc3cccc(C(F)(F)F)c3)ccn12 [GSK2297543] | 9 | 0 | 0 | 6 | 0 | 5 | 25 | 0 | 0 | 13 |  |  |  |  |  |  |  |  |  | 
17 | COc1ccc(S(=O)(=O)NC2CCN(c3cc(C)nc(Nc4cccc(C#N)c4)n3)CC2)cc1.O=C(O)C(F)(F)F [GSK1653539] | 0 | 0 | 0 | 6 | 39 | 12 | 18 | 0 | 0 | 0 |  |  |  |  |  |  |  |  |  | 
